# Laboratory results published in publication PMC6212790, “How bacterial xenogeneic silencer rok distinguishes foreign from self DNA in its resident genome”.
# The full ranking holds about 33,000 sequences; the median of “e-score” is about -0.037, and the highest 2% start at about 0.34. Shown is part of a subset that was picked to be rich in the highest values.
# Biological target: T1, GST-Rok (full length) (Bacillus subtilis subsp. subtilis str. …, UniProt O34857 1-191)
# T1 sequence: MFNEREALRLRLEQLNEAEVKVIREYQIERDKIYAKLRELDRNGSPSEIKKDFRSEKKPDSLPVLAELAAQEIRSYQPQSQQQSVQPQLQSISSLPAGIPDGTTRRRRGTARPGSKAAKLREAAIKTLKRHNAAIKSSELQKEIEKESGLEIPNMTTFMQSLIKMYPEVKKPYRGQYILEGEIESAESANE
# Experiment: protein binding microarray; Rok is a gene silencer of Bacillus subtilis; high values mean tight binding
# Conditions: protein: recombinant; tags: GST (pTH5325, pDEST15-Magic modified); dsDNA, one strand shown
# Method in brief: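 Every oligonucleotide joins a 25-mer constant primer to a 35-mer variable part drawn from a de Bruijn sequence of order 10, so each non-palindromic 8-mer appears at least 32 times and each palindromic 8-mer 16 times. The preference for every 8-mer is reported as a unitless, rank-based enrichment score (E-score). This score spans 0.5 for the most favored 8-mer to −0.5 for the most disfavored.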
row,Sequence,binding signal [E-score]
1,CATACATA,0.366
2,TATAACGA,0.245
3,TATATAGA,0.404
4,CAAACTCC,-0.0836
5,CTCTCTAC,0.0296
6,CTTATAAA,0.0863
7,AAATATGA,0.199
8,CCACCTAA,-0.104
9,AAATATAC,0.376
10,ATAATATG,0.232
11,CATTGGTA,0.223
12,AATCATTA,0.158
13,AACATACG,0.205
14,CGCGCATA,0.139
15,GTATTTGA,0.0869
16,GATAGTAC,0.18
17,CACATCTA,0.268
18,GAATGGTA,0.317
19,AAAATGTA,0.287
20,ACTACCAG,0.238
21,CTACTAAA,0.357
22,AGTACGCC,-0.149

row,Sequence,binding signal [E-score]
1,CGCAACTC,-0.103
2,CACTTTAG,-0.146
3,AAAACTAA,0.254
4,CTCTTTAC,0.158
5,ATTCACCC,0.0731
6,GTACTATA,0.444
7,GACAAACA,0.0661
8,CCAAAAAG,-0.177
9,ACTAGAAA,0.344
10,AGCTACCA,0.358
11,AATACATA,0.373
12,CTTACCAC,0.00163
13,ATACTATG,0.271
14,TGTAGGAA,0.0806
15,GCAACCAC,0.0207
16,AAACTCTC,0.106
17,AGTAGAAG,0.228
18,GTAATCTA,0.245
19,ATTGATCG,0.0726
20,CAGGAGAA,-0.111
21,ATCTACCG,0.409
22,CCTACTAC,0.258

row,Sequence,binding signal [E-score]
1,CGAGGCCA,-0.199
2,ACTAGAAC,0.296
3,CGTGCCTA,-0.0621
4,ATGAATCC,0.0418
5,CGTTACTC,-0.0623
6,ACCTAGAA,0.109
7,CTATAATA,0.355
8,CTAGCGAC,-0.128
9,TATTAATA,0.368
10,CACCTAAC,0.06
11,TAGTAGAA,0.439
12,AAAATATC,0.275
13,CATAGGCA,0.0952
14,AATAAACG,0.0748
15,ACGGAAAC,-0.0398
16,CCCTCGTA,-0.134
17,CTTCTTTC,0.0125
18,ACTTACCT,0.0398
19,AACGTTAT,0.216
20,ACCTTCTC,-0.145
21,AAAGTCGC,0.0343
22,ATAGAAAT,0.337

row,Sequence,binding signal [E-score]
1,AATCAATA,0.296
2,AACTAGTT,0.441
3,CATAGTAG,0.0836
4,CGACGCAA,0.0906
5,AAGTCCCG,-0.14
6,GAATACTA,0.295
7,ATTTTCTA,0.397
8,AATAGTTA,0.372
9,TAATAGCA,0.257
10,ACGTGGGC,-0.0245
11,CCTCGATA,-0.188
12,CAGTTGAG,-0.000936
13,ACTACCAT,0.352
14,ATTTTTAA,-0.0198
15,AGAAACAT,0.155
16,AGTAGATA,0.442
17,TTCTACAA,0.392
18,CTAGGAAC,-0.0546
19,GATTCACA,0.0605
20,ATAGGTCA,0.156
21,GCGCTTCA,-0.0884
22,CAGTAGAA,0.391
